This is an account of results in PubChem BioAssay.
Also: test concentration not given here.

A short description of the first assay: A549 cell viability effects, profiling panel, calcein-AM fluorescence, 48 h, basal (AID 1162). The settings on record: higher = more signal.
Consider `CCOC(=O)[C@H](Cc1ccccc1)NC(=O)CCC1CC(OC(=O)NCc2ccc3c(c2)OCO3)CC2(CCCC(COC(=O)NCC(c3ccccc3)c3ccccc3)O2)O1` (stereo partly drawn), for which the z-score was 1.85. Regarding `COCCCNC(=O)[C@@]1(C)c2ccccc2C(=O)N(Cc2ccc(OC(F)(F)F)cc2)[C@H]1c1ccc(CO)cc1`, the z-score is 0.144. As for `CC(=O)O[C@H]1C2=C(C(=O)[C@@H]3O[C@@H]31)[C@H]1C(C)O[C@@H]2[C@@]23C(=O)[C@@H]4O[C@@H]4[C@@H](O)C2=CO[C@H](C)[C@@H]13` (stereo partly drawn), the z-score is -0.192. As for `COCCOC(=O)N1C(=O)[C@@]2(c3cc(C#CCNC(N)=O)ccc31)[C@H](c1ccc(O)cc1)N1[C@H](c3ccccc3)[C@H](c3ccccc3)OC(=O)[C@H]1[C@@H]2C(=O)N1CCCCCCC1`, the z-score was -0.55. As to `CC(=O)OC[C@H]1O[C@H](CCON=C(C)CCC(=O)OC[C@H]2O[C@H](C#Cc3ccccc3)C=C[C@@H]2Oc2ccc(C)cc2)C=C[C@@H]1OC(C)=O`, the z-score was -0.572. Regarding `O=C1[C@H]2[C@H]3[C@H](O)[C@H](O)CC(=NOC[C@@H](O)COCc4ccco4)[C@H]3CC[C@H]2C(=O)N1c1cccc(Oc2ccccc2)c1`, the z-score is 1.26. Turning to `CC(C)(C)N1C(=O)[C@H]2[C@H]3[C@H](O)[C@H](O)CC(=NO[C@@H]4O[C@H](CO)[C@@H](O)[C@H](O)[C@H]4O)[C@@H]3CC[C@H]2C1=O`, the z-score is -0.504.

The next assay can be described thus: adipocyte viability effects, profiling panel, cell-based, 3T3-L1 adipocytes, calcein-AM fluorescence, 48 h, basal (AID 1163). The note with it: 3T3-L1 adipocytes viability, higher = more signal.
On to `CO[C@H]1COC(=O)[C@@H]2CCCN2C(=O)CC=C[C@@H](C)[C@H](OC)COC(=O)CC=C[C@@H]1C`, for which the z-score is 1.04.

For the compound `CC(C)CON=C1C[C@@H](O)[C@@H](O)[C@@H]2[C@@H]3C(=O)N([C@@H](C)c4ccccc4)C(=O)[C@@H]3CC[C@H]12`, the z-score was -0.297. Same read-out and setting: to `O=C1[C@H]2[C@H]3[C@H](O)[C@H](O)CC(=NOC[C@@H](O)COCc4ccco4)[C@@H]3CC[C@H]2C(=O)N1c1ccc(F)cc1F` belongs 0.165; to `CO[C@@H]1COC(=O)CCC[C@@H](C)[C@H](OC)COC(=O)CCC[C@H]1C`, -0.465; to `C=CC[C@@H]1C=C[C@H](ON=C[C@@H](OC)[C@H](C)C=CCC(=O)OC)[C@@H](CO)O1`, -0.933. Same read-out and setting: to `CCCC[C@@H](O)C1=C(C)C[C@H]2C(=O)N(Cc3ccccc3)C(=O)[C@H]2[C@H]1CO` belongs 0.356; to `CC(CCN1CCc2nc(-c3ccccc3)c(-c3ccccc3)cc2C1)=NO[C@H](C)c1cn([C@@H]2COC[C@H]2O)nn1`, 0.183. Same read-out and setting: to `CC(C)[C@H](NC(=O)OC(C)(C)C)[C@@H](O)CC(=O)OC(C)(C)C` belongs 1.24.

With `CCOC(=O)C[C@H]1[C@H](OC(=O)c2ccc(C(=O)c3ccccc3)cc2)[C@@H](NC(=O)c2ccc(-c3ccccc3)cc2)c2cc(OCCCO)ccc2N1C(=O)c1ccc2ccccc2n1`, the z-score was 1.44. Same read-out and setting: to `CCCNC(=O)OC[C@H]1O[C@H](CCON=C[C@@H](OC)[C@H](C)C=CCC(=O)OC)C=C[C@@H]1Oc1ccc(OC)cc1` belongs 0.764; to `CCOC(=O)CCN1C(=O)[C@H]2[C@H]3[C@H](O)[C@H](O)CC(=NNC(=O)OCc4ccc(OC)cc4)[C@@H]3CC[C@H]2C1=O`, -0.426. `COc1ccc(O[C@H]2C=C[C@@H](c3ccccc3)O[C@@H]2COC(=O)CCC(C)=NOC[C@@H](C)[C@H](OCc2ccccc2)C(C)C)cc1`: the z-score is 0.13. Consider `O=C1[C@H]2[C@H]3[C@H](O)[C@H](O)CC(=NOCc4ccccc4)[C@H]3CC[C@H]2C(=O)N1C[C@@H]1CCCO1`, for which the z-score was -0.247. As for `O=C1O[C@@H](c2ccccc2)[C@@H](c2ccccc2)N2[C@@H](c3ccc(OCCO)cc3)[C@]3(C(=O)Nc4ccc(C#CCCO)cc43)[C@@H](C(=O)N3CCCCCCC3)[C@H]12`, the z-score is 1.02. With `CCCCc1nc2c(c3c1C[C@H](C)OC3)CN(CCC(C)C)CC2`, the z-score is -0.11. Consider `O=C1C2=CC[C@H]3C(=O)N(Cc4ccc5c(c4)OCO5)C(=O)[C@H]3[C@H]2[C@H](O)[C@@H]2O[C@H]12`, for which the z-score is 0.447. Consider `O=C1CCCC=C1C(O)CCOCc1ccccc1` (stereo not drawn), for which the z-score is 0.0411. Same read-out and setting: to `COCCCNC(=O)[C@]1(CCC(=O)OC(C)(C)C)N=C(c2ccc(OCCCO)cc2)O[C@@H]1c1ccccc1N=[N+]=[N-]` belongs 0.463; to `COC(=O)[C@@H]1CCCN1C(=O)[C@@H](C)CO`, 0.512. As for `COc1ccc([Si](C)(C)[C@H]2[C@H](CCO)O[C@@]3(C(=O)N(Cc4cccc(NC(=O)[C@H](C)O)c4)c4ccccc43)[C@@H]2C)cc1`, the z-score is -0.401.

Turning to `CCOC(=O)CCN1C(=O)[C@H]2[C@H]3[C@H](O)[C@H](O)CC(=NOC[C@@H](O)COCc4ccco4)[C@@H]3CC[C@H]2C1=O`, the z-score is 0.171. On the same count and under the same terms, to `CC(CCN1CCCCc2nc(C)c(C)cc21)=NOC(C)CN1CCCCc2nc(C)c(C)cc21` (stereo not drawn) belongs -0.0335. Consider `COCCOC(=O)N1C(=O)[C@@]2(c3cc(C#CC4(O)CCCCCC4)ccc31)[C@H](c1ccc(OCCO)cc1)N1[C@H](c3ccccc3)[C@H](c3ccccc3)OC(=O)[C@H]1[C@@H]2C(=O)NC[C@H](O)c1ccccc1`, for which the z-score was 1.62. In the case of `CC(C)NC(=O)[C@@]1(C)c2ccccc2C(=O)N(Cc2cc(F)cc(C(F)(F)F)c2)[C@H]1c1ccc(CO)cc1`, the z-score is -0.866. For `O=C1[C@H]2[C@H]3[C@H](O)[C@H](O)CC(=NO[C@@H]4O[C@H](CO)[C@@H](O)[C@H](O)[C@H]4O)[C@H]3CC[C@H]2C(=O)N1Cc1ccc2c(c1)OCO2`, the z-score was -1.

In the case of `O=C1[C@H]2[C@H]3[C@H](O)[C@H](O)CC(=NOCc4ccccc4)[C@H]3CC[C@H]2C(=O)N1c1cccc(Oc2ccccc2)c1`, the z-score is -0.921. On the same count and under the same terms, to `C[C@H](c1ccccc1)N1C(=O)[C@H]2[C@@H]3C(=CC[C@H]2C1=O)C(=O)[C@H]1O[C@H]1[C@H]3O` belongs 0.265; to `Cc1cc2c(nc1C)CCCN2CC(C)ON=C1[C@H]2CCn3c(=O)n(-c4ccccc4)c(=O)n3[C@H]2[C@H](O)[C@@H]2O[C@H]12` (stereo partly drawn), 0.0888. With `C#CCCCON=C1C[C@@H](O)[C@@H](O)[C@@H]2[C@@H]3C(=O)N([C@@H](C)c4ccccc4)C(=O)[C@@H]3CC[C@H]12`, the z-score is -0.0991.

Take `CCOC(=O)[C@H](Cc1ccccc1)NC(=O)CCC1CC(OC(=O)NCc2ccc3c(c2)OCO3)CC2(CCCC(COC(=O)NCC(c3ccccc3)c3ccccc3)O2)O1` (stereo partly drawn): the z-score is -0.683. For `COCCCNC(=O)[C@@]1(C)c2ccccc2C(=O)N(Cc2ccc(OC(F)(F)F)cc2)[C@H]1c1ccc(CO)cc1`, the z-score was -0.471. Regarding `CC(=O)O[C@H]1C2=C(C(=O)[C@@H]3O[C@@H]31)[C@H]1C(C)O[C@@H]2[C@@]23C(=O)[C@@H]4O[C@@H]4[C@@H](O)C2=CO[C@H](C)[C@@H]13` (stereo partly drawn), the z-score is -0.392. Take `COCCOC(=O)N1C(=O)[C@@]2(c3cc(C#CCNC(N)=O)ccc31)[C@H](c1ccc(O)cc1)N1[C@H](c3ccccc3)[C@H](c3ccccc3)OC(=O)[C@H]1[C@@H]2C(=O)N1CCCCCCC1`: the z-score was 0.012.

In the case of `CC(=O)OC[C@H]1O[C@H](CCON=C(C)CCC(=O)OC[C@H]2O[C@H](C#Cc3ccccc3)C=C[C@@H]2Oc2ccc(C)cc2)C=C[C@@H]1OC(C)=O`, the z-score is 0.442. The same measure, in the same setting: to `O=C1[C@H]2[C@H]3[C@H](O)[C@H](O)CC(=NOC[C@@H](O)COCc4ccco4)[C@H]3CC[C@H]2C(=O)N1c1cccc(Oc2ccccc2)c1` belongs 0.01; to `CC(C)(C)N1C(=O)[C@H]2[C@H]3[C@H](O)[C@H](O)CC(=NO[C@@H]4O[C@H](CO)[C@@H](O)[C@H](O)[C@H]4O)[C@@H]3CC[C@H]2C1=O`, 0.346.
